# A selection: hits, their analogues and other compounds. The true share with any hit is near 2%.
# CHT allo act – CHT positive allosteric modulators, primary screen, cell-based, membrane potential dye, choline EC20; CHT-expressing cells; active compounds read high; LV-AA mutant CHT in HEK293 cells; High affinity choline transporter 1 (Homo sapiens), Q9GZV3; hit rate 0.49% among 310,000; AID 488977, 2010; B-score at 10 µM;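 active = initial fluorescence not abnormally high and integrated response B-score, plate-corrected, over 3 SD above library mean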
# H9c2 TAG inh – inhibitors of triacylglycerol accumulation, primary screen, cell-based, uHTS, fluorescence, H9c2. H9c2 cells, Nile Red lipid (TAG) fluorescence; cells loaded with 200 µM oleic acid. AID 651582, 2012. inhibition, % at 12.5 µM. hit rate 0.66% among 230,000;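 active = pattern-corrected inhibition of lipid staining of at least 50% with the nuclear-stain viability signal not falling by more than 50%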
# CHT block – inhibitors of human choline transporter CHT; High affinity choline transporter 1 (Homo sapiens), Q9GZV3; CHT-expressing cells, membrane potential dye, choline response; active compounds read low; B-score at 10 µM; hit rate 0.86% among 310,000;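 active = B-score over 3 SD under the library average, and starting fluorescence ratio not unusually high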;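 note: choline stimulus applied at its EC90 after an EC20 pre-addition; B-score computed on integrated fluorescence ratio after choline addition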
# Kir21 block – inhibitors of mouse Kir2.1 inward-rectifier potassium channel. HEK293-Kir2.1, FluxOR thallium flux fluorescence; active compounds read low. B-score at 10 µM. hit rate 0.85% among 310,000;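 active = fluorescence ratio B-score at or below minus 3 SD of library scores, with starting-brightness B-score within 2 SD, cut at about -4.2 in these data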;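 note: channel flux triggered by added potassium and thallium sulfate stimulus; B-score of peak minus minimum fluorescence over baseline after thallium stimulus; more negative B-score means stronger Kir2.1 block with less thallium influx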
# Target sequence (P35561 whole entry, looked up): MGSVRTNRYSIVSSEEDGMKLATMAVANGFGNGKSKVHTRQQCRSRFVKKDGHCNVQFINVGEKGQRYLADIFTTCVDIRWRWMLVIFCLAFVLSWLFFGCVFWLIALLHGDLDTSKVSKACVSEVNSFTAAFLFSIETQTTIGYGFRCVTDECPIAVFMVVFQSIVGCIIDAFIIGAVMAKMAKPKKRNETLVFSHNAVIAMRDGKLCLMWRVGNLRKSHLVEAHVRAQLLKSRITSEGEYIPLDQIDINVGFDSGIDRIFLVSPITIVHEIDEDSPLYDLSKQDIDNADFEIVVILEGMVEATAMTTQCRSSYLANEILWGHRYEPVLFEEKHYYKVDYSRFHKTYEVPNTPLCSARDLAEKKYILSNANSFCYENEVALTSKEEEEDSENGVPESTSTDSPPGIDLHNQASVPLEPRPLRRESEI
# CHT block conf – CHT inhibitors, confirmation, cell-based, membrane potential dye, duplicate; shares compounds with CHT block; CHT-expressing cells, choline membrane potential dye; LV-to-AA substituted CHT, HEK293 cells; CHT activity remaining % of control (active compounds read low), % at 10 µM; hit rate 70% among 2,400; AID 493221, 2011;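 active = choline transporter activity left, mean of duplicates at 10 µM, below buffer-only control mean minus 3 SD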;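 note: depolarization triggered by choline at its EC90 following an EC20 pre-addition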
# HEK293 MPD ctr – membrane potential effects in parental HEK293, counter-screen for CHT inhibitor project, cell-based, membrane potential dye. shares compounds with CHT block. choline response; active = decrease or increase beyond buffer ±3SD. membrane potential ratio readout (active if shifted either direction beyond buffer ±3SD; no single direction) at 10 µM. hit rate 4% among 2,400. AID 493222, 2011;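 note: parental cells lack the transporter so any hit is non-specific; ratio is peak minus trough fluorescence over baseline after EC90 choline challenge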
# Numbers stand for hits; - = inactive; . = no result given.
SMILES,CHT allo act,H9c2 TAG inh,CHT block,Kir21 block,CHT block conf,HEK293 MPD ctr
COc1ccc(CCNC(=O)CSc2nc(=O)n3cccc(C)c3n2)cc1OC,-,-,-,-,.,.
O=C(c1cnn2c(C(F)(F)F)cc(-c3cccs3)nc12)N1CCN(Cc2ccccc2)CC1,-,-,-5.5,-,57%,-
C/C(=N\NC1=NCCN1)c1ccccc1,-,-,-6.5,-,32%,-
COC(=O)c1ccccc1C(=O)N1CC(O)CO1 (stereo unspecified),-,.,-,-,.,.
C[C@H]1CN=C(Nc2ccccc2)N1CCc1ccccc1,-,-,-,.,.,.
CCc1nnc(NC(=O)CN2C(=O)/C(=C/c3ccc(OC)c(OC)c3)SC2=S)s1,-,.,-,-,.,.
O=c1c(-c2ccccc2)c[nH]n1-c1cccc([N+](=O)[O-])c1,-,-,-6.2,-,45%,-
COc1ccccc1/C=C/C=N/NC(=O)c1cc(-c2ccc(C)o2)[nH]n1,-,-,-17,-,-,-
CN(CC(=O)Nc1ccccc1Cl)C(=O)Cn1nnc(-c2ccc(F)cc2)n1,-,-,-,-,.,.
O=C(NNc1ccc([N+](=O)[O-])cc1[N+](=O)[O-])c1ccco1,-,-,-7.5,-,67%,-
COc1ccc(CNCc2ccc(C)cc2)c(OC)c1,-,.,-,-,.,.
Fc1ccccc1Cc1noc(CN2CCCC(CN3CCOCC3)C2)n1 (stereo unspecified),-,-,-,-,.,.
CCCCCCNC(=O)c1cccc(-c2ccc(C)c3ccccc23)n1,-,-,-12,-,-,-
Cc1ccc(NC(=O)CNC(=O)c2ccc(C)o2)cc1,-,.,-,-,.,.
COc1ccc(CN=C(Nc2ccccc2)SC2CC(=O)N(C)C2=O)cc1 (stereo unspecified),-,.,-5.5,-,-,-
COn1c(-c2ccc(Cl)cc2)nc2ncccc21,-,.,-,-,.,.
CCN(CC)S(=O)(=O)c1ccc2c(c1)[nH]c(=S)n2CC,-,-,-,-,.,.
FC(F)(F)c1cccc(-c2nc3nc(Cl)c(Cl)nc3[nH]2)c1,-,.,-7.8,-,50%,-
CCc1nnc(NC(=O)CSc2ncc(-c3ccccc3)n2C)s1,-,-,-5.5,-,65%,-
Cc1cccc(C(=O)NC(=S)NNC(=O)c2cccs2)c1,-,-,-10,-,36%,-
COc1cc(/C(C)=N/N2CCOCC2)cc(OC)c1OC,-,-,-,-,.,.
N#CCC(=O)Nc1ccc(C(=O)OCC(=O)NC(=O)NCc2ccco2)cc1,.,-,.,.,.,.
CC(=O)c1ccc(OC2(C)CCN(CCOc3ccc(C)cc3)C2)cc1 (stereo unspecified),.,-,.,.,.,.
O=C(NCCCN1CCOCC1)c1ccc(Cl)c(S(=O)(=O)N2CCCCCC2)c1,-,.,-8.3,-,37%,-
Cc1ccc(S(=O)(=O)O/N=C2\CCCc3ccccc32)cc1,-,-,-,-,.,.
SMILES,CHT allo act,H9c2 TAG inh,CHT block,Kir21 block,CHT block conf,HEK293 MPD ctr
Cc1cc(C)nc(NC(=O)c2ccc(C)c([N+](=O)[O-])c2)n1,-,-,-,-,.,.
CCOC(=O)c1oc2nc(C(C)C)c3c(c2c1N)CCC3,-,-,-5.2,-,40%,-
CCCN1Cc2cccc(C(=O)Nc3ccc(-c4nc5ccccc5[nH]4)cc3)c2C1=O,-,.,-,-,.,.
CC12CCC(=O)C=C1CCC1C2C(=O)CC2(C)C1CC[C@]2(O)C(=O)CO (stereo partly specified),-,.,-,-,.,.
O=C1C2(CCCC13COC(c1ccc(O)cc1)OC3)COC(c1ccc(O)cc1)OC2 (stereo unspecified),-,.,-,-,.,.
Cc1ccc(CN2CCC(c3cc(-c4ccc(Cl)cc4)n[nH]3)CC2)cc1,-,.,-,-,.,.
COc1ccc(-n2cnnc2SCC(=O)Nc2cc(S(=O)(=O)N3CCCCC3)ccc2C)cc1,-,.,-5.3,-,53%,-
N=c1n(CCN2CCCCC2)c2ccccc2n1CC(=O)c1ccc(Cl)c(Cl)c1,-,-,-5.42,-4.75,-,-
CN1CCN(c2oc(Cc3cccc4ccccc34)nc2C#N)CC1,-,-,-7,-,62%,-
Cc1ccc(C)c(N(C)S(=O)(=O)c2cccc3nsnc23)c1,-,-,-5.22,-,-,-
O=C(NCC1CCCN(Cc2cccc(OCCO)c2)C1)c1ccc(F)cc1 (stereo unspecified),-,-,-,-,.,.
CCOc1ncccc1C(=O)NCC1COc2ccccc2O1 (stereo unspecified),-,-,-5.2,-,67%,-
O=C(NCCCOc1cccc(CN2CCCCC2)c1)c1ccc(Cl)c(Cl)c1,-,.,-11,-,22%,2.4
COc1c(/C=C2\SC(=Nc3ccccc3Cl)NC2=O)cccc1[N+](=O)[O-],-,-,-,-,.,.
CC(C)(C)c1ccc(S(=O)(=O)NC(=O)C2(C)CCN2C(=O)Cc2cccs2)cc1 (stereo unspecified),.,-,.,.,.,.
O=C(Cn1cc2c(n1)CCCCC2)Nc1c(F)cc(F)cc1Br,-,-,-,-,.,.
FC(F)(F)c1nc2nc(Cl)c(Cl)nc2[nH]1,.,-,.,.,.,.
CCn1c(N2CCN(S(=O)(=O)c3ccc(Cl)cc3)CC2)nc2ccccc21,-,-,-11.6,-,44.0%,-
COc1ccccc1NS(=O)(=O)c1ccc(O)c(C(=O)OCC(=O)c2ccc(Cl)cc2Cl)c1,-,-,-5.3,-,62%,-
Cc1ccc(F)cc1CNC(=O)C1CCC(=O)N(C2CC2)C1 (stereo unspecified),-,-,-,-,.,.
CC(C)Sc1sc(C(=O)O)c(-c2ccc(Cl)cc2)c1C#N,-,-,-5.65,-,61.4%,-
CCC(C(=O)NC(C)CCc1ccccc1)n1nc(C)n2c(cc3occc32)c1=O (stereo unspecified),-,-,-11,-,-,-8.5
CCCN(CCC)Cc1c(C(=O)N/N=C/C(C)=C\c2ccco2)nnn1-c1nonc1N,-,.,-5.3,-,60%,-
O=C1CC(N2CCN(c3ccc(O)cc3)CC2)C(=O)N1Cc1cccs1 (stereo unspecified),-,-,-,.,.,.
COc1cc(OC)cc(C(=O)NNC(=O)CN2C(=O)NC3(CCCC3)C2=O)c1,.,-,.,.,.,.
